ALOX12 inh = blocks human arachidonate 12S-lipoxygenase; actives 1.1% (n = 580,000); Potency, µM (top dose mostly 108 µM), without a hit: top-dose activity change, negative = inhibition, hits mostly inhibitors; P18054; AID 1671190; purified 12hLO, xylenol orange hydroperoxide absorbance; further: potency means the concentration at half of the fitted maximal effect
Target sequence (P18054 whole entry, looked up): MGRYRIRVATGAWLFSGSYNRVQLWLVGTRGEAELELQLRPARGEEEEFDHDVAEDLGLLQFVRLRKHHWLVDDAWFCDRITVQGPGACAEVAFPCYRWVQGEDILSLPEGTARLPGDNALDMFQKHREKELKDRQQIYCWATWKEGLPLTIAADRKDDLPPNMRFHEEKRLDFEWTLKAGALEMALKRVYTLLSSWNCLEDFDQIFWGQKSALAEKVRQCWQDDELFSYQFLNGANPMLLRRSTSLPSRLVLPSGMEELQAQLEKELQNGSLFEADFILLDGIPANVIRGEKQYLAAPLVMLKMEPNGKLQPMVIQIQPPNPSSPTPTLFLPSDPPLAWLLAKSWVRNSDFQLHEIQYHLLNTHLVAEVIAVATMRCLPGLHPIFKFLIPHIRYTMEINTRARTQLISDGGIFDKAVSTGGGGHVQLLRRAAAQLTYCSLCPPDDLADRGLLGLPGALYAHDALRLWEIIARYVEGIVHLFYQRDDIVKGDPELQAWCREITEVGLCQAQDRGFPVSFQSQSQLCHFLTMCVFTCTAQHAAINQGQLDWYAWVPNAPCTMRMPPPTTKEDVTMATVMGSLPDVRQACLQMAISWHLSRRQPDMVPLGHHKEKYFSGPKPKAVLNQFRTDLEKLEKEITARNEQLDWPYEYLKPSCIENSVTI
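Purified human 12hLO (150 nM final) in 25 mM Hepes, 0.01% Triton X-100, pH 7.0 was preincubated 15 min at room temperature with compound. Then 40 uM arachidonic acid was added, 30 min. Hydroperoxide was read by Fe-XO absorbance ratio 573/405 nm.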
HT1080NT lethal = kills 2HG-producing HT-1080-NT fibrosarcoma cells; HT-1080-NT fibrosarcoma viability, CellTiter-Glo ATP luminescence, 48 h; Potency, µM (series often up to 46.1 µM), inactives show at the highest dose activity, negative = less viability, actives largely listed as cytotoxic; actives 1.6% (n = 360,000);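 further: NT is the 2HG producing partner of a matched IDH1 knockdown line; potency means the concentration at half of the fitted maximal effect; 0% = DMSO-treated cells and -100% = media-only wells without cells; nearly all actives have a fitted effect of over 55% in size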
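Fibrosarcoma NT cells, 750 per well in 5% FBS RPMI, were exposed to compound for 48 hours. Viability: CellTiter-Glo luminescence.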
DT40 TDP1 no CPT = qHTS for Inhibitors of human tyrosyl-DNA phosphodiesterase 1 (TDP1): qHTS in cells in absence of CPT; DT40 Tdp1-/- hTDP1 cells, no CPT, ATP luminescence, 48 h; Potency, µM (highest dose often 46.2 µM), for inactives: top-dose activity change, negative = growth inhibition, hits mostly inhibitors; actives 15% (n = 420,000); AID 686978, 2013; further: potency means the concentration at half of the fitted maximal effect; nearly all actives have a fitted effect of over 55% in size
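Growth of hTDP1-complemented DT40 Tdp1-knockout cells is measured by ATP luminescence after at least 48 hr compound exposure at 37 °C, with DMSO substituting for the 20 nM CPT used in the parallel screen.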
IL-1B inflam inh = inhibitors of inflammasome signaling (IL-1 beta secretion); THP-1 LPS/ATP IL-1B secretion, AlphaLISA, 16 h; hits give low values; activity change, % at 57.5 µM; actives 4.7% (n = 360,000); AID 743279; in the data active means activity change below about -50%; inconclusive means mostly about -30% to -49%
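THP-1 cells pretreated 1 hr with compounds (up to 57.5 uM final), then stimulated with LPS (250 ng/mL final) plus ATP (1.25 mM final); secreted IL-1B measured by AlphaLISA after 16 hr, decreased signal indicating inhibition.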
HT1080 IDH1KD tx = HT-1080 IDH1 knockdown cell toxicity (counter line). actives 2% (n = 360,000). AID 686971. HT-1080 IDH1 knockdown viability, ATP luminescence, 48 h. Potency, µM (top dose mostly 46.1 µM), without a hit: at the top dose activity, negative = toxicity, actives largely listed as cytotoxic;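 further: potency means the concentration at half of the fitted maximal effect; 0% = DMSO wells and -100% = cell-free medium wells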
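Knockdown cells (IDH1KD HT-1080) received compounds 2 h after plating at 750 cells/well and were kept 48 h at 37 °C in 5% FBS RPMI. A CellTiter-Glo luminescence read gave % activity for curve fitting.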
TDP1 cell CPT = DT40-hTDP1 cell growth loss with CPT | Potency, µM (titrated, usually from 46.2 µM), without a hit: at the top dose activity change, negative = growth inhibition, actives largely listed as inhibitors | actives 12% (n = 420,000) | chicken DT40 Tdp1-/-;hTDP1 cells + 20 nM CPT, ATP luminescence, 48 h; further: potency means the concentration at half of the fitted maximal effect; nearly all actives have a fitted effect of over 55% in size
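Chicken DT40 Tdp1-/- cells complemented with human TDP1, 400 cells/well, exposed to compounds plus 20 nM camptothecin for at least 48 h at 37 C; viability read as ATP content by CellTiter-Glo luminescence.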
Starred values were filed as active, the others as inactive; ? = inconclusive; / = not tested or not shown; [ ] = remark or other dose. This excerpt belongs to a sample that is enriched for hits. Unless noted, the call rests on the fitted dose curve; in most records, active means well fitted curve in the direction sought with a large enough effect; inconclusive means small, poorly fitted or top-dose-only effect, or another doubt; inactive means no such curve, though single readings can be large; an effect the other way counts as inactive or inconclusive. Unless noted, on the % scale 0 is the no-effect control and ±100 the full control effect.

SMILES | ALOX12 inh | HT1080NT lethal | DT40 TDP1 no CPT | IL-1B inflam inh | HT1080 IDH1KD tx | TDP1 cell CPT
CC(C)CN1CCNC(=O)C1CC(=O)NCc1cc(Cl)ccc1Cl (stereo unspecified) | 50.9% | / | / | / | / | /
COCCN(CCOC)c1nc(-c2ccc(Cl)cc2)nc2ccccc12 | 0.0% | 2.3% | 13µM* | 34.1 | -9.9% | 18.4µM*
COC(=O)c1sccc1S(=O)(=O)Nc1ccc(OC(F)(F)F)cc1 | 14.5% | / | / | / | / | /
O=C(O)COc1ccc(-c2nccc3c2C(=O)N(Cc2ccccc2)CC(CNC(=O)c2ccc(F)cc2)O3)cc1 (stereo unspecified) | 5.4% | / | / | / | / | /
O=C(NCCc1nc2ccccc2n1Cc1ccc(F)cc1)c1ccco1 | -12.6% | / | ? | / | / | -10.4%
Cc1nc2ccccc2c(C)c1CC(=O)N1CCC(C(=O)N2CCCCC2)CC1 | -41.4% | / | / | / | / | /
COc1ccc(/C=N/NC(=O)c2ccc(COc3cccc4cccnc34)cc2)cc1OC | 25.2% | 21.8% | 2.5% | -5.2 | 11.1% | -14.3%
COc1ccc(-n2c(=O)c(-c3ccc(Cl)cc3)nc3cnc(N(C)C)nc32)cc1 | 11.2µM* | / | -2.1% | / | / | -20.2%
CCC1CCCCN1S(=O)(=O)c1ccc(C(=O)Nc2nnc(C3CC3)o2)cc1 (stereo unspecified) | 0.0% | -27.8% | ? | 83.8 | ? | ?
CN(C)c1ccc(C(=O)NCC2CCN(C(=O)C(=O)c3cccs3)CC2)cc1 | 8.3% | / | / | / | / | /
CC(C)NC(=S)N/N=C/c1ccc(C(C)(C)C)cc1 | 31.6µM* | ? | 10.3µM* | -68.2* | ? | 13µM*
Cc1cccc(-n2c(O)c(C=Nc3cccc(O)c3)c3ccccc3c2=O)n1 | ? | -6.1% | ? | -14.0 | -3.1% | 20.6µM*
CC1(C)Cc2c(sc(NC(=O)COc3ccccc3)c2C#N)C(C)(C)N1 | -2.5% | -14.5% | -28.0% | -5.6 | 1.8% | ?
CC1(c2ccccc2)N(Cc2cccnc2)C(=O)OC12CCN(C(=O)c1ccc(Oc3ccccc3)cc1)CC2 (stereo unspecified) | 14.8% | / | / | / | / | /
CCOc1ccc(C(NC(=O)/C=C/c2ccco2)c2ccc(OC)c(OC)c2)cc1 (stereo unspecified) | ? | 2.8% | 0.3% | ? | 0.5% | 0.9%
O=C(Nc1ccc2nc3n(c(=O)c2c1)CCCC3)c1cc([N+](=O)[O-])ccc1F | / | -19.8% | 1.84µM* | -104.9* | ? | 2.06µM*
CCOC(CNC(=O)c1cccn2c(=O)c3c(C)c(C)sc3nc12)OCC | -2.0% | 15.9% | 18.4µM* | 0.5 | 0.0% | 16.4µM*
CC(C)c1ccccc1NC(=S)NN(Cc1ccccc1)c1ccccc1 | ? | -29.0% | ? | ? | -15.2% | ?
CCOc1ccccc1NC(=O)C(C)Sc1nc2c(c(=O)[nH]1)CCCC2 (stereo unspecified) | -19.4% | / | ? | / | / | ?
Cc1ccc(NS(=O)(=O)c2ccc(-c3csc(C)n3)s2)c(C)c1 | 0.0% | ? | 16.4µM* | 3.4 | ? | ?
CC(=O)c1ccc(NC(=O)C2CCC(CNS(=O)(=O)c3ccc4c(c3)CCCC(=O)N4)CC2)cc1 (stereo unspecified) | -16.7% | / | ? | / | / | ?
Cc1cc(C)c2ccc(NN)nc2c1O | ? | -23.0% | 18.4µM* | 60.9 | ? | ?
COC(=O)c1ccc(C(=O)OC)c(NC(=O)CSc2cccc[n+]2[O-])c1 | -17.3% | ? | 0.731µM* | 90.1 | -3.7% | 0.92µM*
CC1(c2ccccc2)NC(=O)N(CC(=O)NCC2CCCO2)C1=O (stereo unspecified) | -4.2% | 8.4% | -4.3% | 14.8 | 8.0% | -1.1%
Cc1ccc(N(CC(=O)NCCSCc2ccco2)S(C)(=O)=O)cc1 | 1.2%[57.4 µM] | 0.9% | -7.7% | 9.4 | 1.7% | -10.8%
SMILES | ALOX12 inh | HT1080NT lethal | DT40 TDP1 no CPT | IL-1B inflam inh | HT1080 IDH1KD tx | TDP1 cell CPT
CNC(=O)c1cn2c(n1)CN(C(=O)OCc1ccccc1)CC2 | 1.4%[6.33 µM] | / | / | / | / | /
O=C(NCc1ccc2c(c1)OCO2)c1ccccc1Cl | -0.2% | -2.8% | 2.7% | -68.0* | -2.3% | -3.2%
Cc1cc(C)cc(Oc2coc3cc(OCC(=O)NC4CCCCC4)ccc3c2=O)c1 | -10.1% | / | 20.6µM* | / | / | ?
COc1ccc(CN2C=C(C(=O)OCc3noc(-c4ccco4)n3)C(C)=NS2(=O)=O)cc1 | 2.4% | / | / | / | / | /
O=C(O)[C@H](Cn1ccc(=O)[nH]c1=O)NC1CCC1 | 16.2%[176 µM] | / | / | / | / | /
COc1cc(CCNC2=CC(=O)c3ncccc3C2=O)ccc1O | -24.8% | ? | 5.8µM* | -70.7* | 14.6µM* | 4.61µM*
O=C(Nc1cc(C(F)(F)F)ccc1F)C1Cc2c(-c3ccccc3Oc3ccccc3)ccnc2O1 (stereo unspecified) | 1.4% | ? | 18.4µM* | -0.9 | ? | ?
c1ccc(CNCCC(Cc2ccccc2)c2ccco2)cc1 (stereo unspecified) | -24.4% | 16.4µM* | 16.4µM* | -79.7* | 16.4µM* | ?
CCN1CCN(c2cc(C(=O)O)c3cc(NC(=O)C(C)C)ccc3n2)CC1 | 15.8µM* | / | / | / | / | /
COc1ccc(-n2nc(C(=O)NCC(=O)N3CCCCCC3)c3ccccc3c2=O)cc1 | ? | 1.7% | -29.3% | -3.3 | -21.6% | -5.7%
CC(=O)c1c(C)oc2c1C(=O)c1ccccc1C2=O | -9.3% | -1.4% | 7.31µM* | 35.2 | -5.0% | 8.2µM*
COc1cc(O)c(C(=O)c2ccccc2)cc1O | / | / | 4.61µM* | / | / | 4.11µM*
O=C(CN1C(=O)/C(=C/c2ccccc2)SC1=S)N1CCN(CCc2ccccn2)CC1 | -4.6% | 3.8% | 11.6µM* | 8.5 | 6.8% | 8.2µM*
COc1cc(OC)cc(C(=O)Nc2ccc(N3CCOCC3)cc2N2CCOCC2)c1 | 53.1% | -0.5% | ? | -18.0 | 7.6% | -13.0%
COc1cc(C(O)c2nc(-c3ccccc3OC)cs2)ccc1F (stereo unspecified) | ? | ? | ? | -9.5 | 0.0% | ?
COc1cc(/C=N/NC(=O)c2ccc(CN3c4cccc5cccc(c45)S3(=O)=O)cc2)cc(OC)c1O | -5.6% | -30.0% | 16.4µM* | 50.7 | -13.2% | ?
O=C(NCCc1nc2ccccc2n1Cc1ccc(Cl)cc1)c1ccccc1 | 1.5% | / | ? | / | / | ?
O=C(N/N=C/c1cc(Cl)cc([N+](=O)[O-])c1O)NC12CC3CC(CC(C3)C1)C2 | ? | -20.2% | ? | 14.1 | -13.5% | ?
COc1ccc(C(NC(=O)/C=C/c2ccco2)c2ccc(OC)c(OC)c2)cc1 (stereo unspecified) | 44.7µM* | 4.2% | -4.4% | -13.0 | -0.7% | -15.3%
O=C(Cn1nc2c(cc1=O)CCCC2)NCc1ccccn1 | 51.3% | / | / | / | / | /

Source: PubChem BioAssay
